Active and inactive are the calls of the source. The calls were made as follows: active = hit-call score of the fitted dose curve at least 0.9, where 1 is the maximum; inactive = score below 0.9.

The experiment can be described thus: APR_HepG2_MicrotubuleCSK_24hr: Apredica 24-hour HepG2 Assay for Microtubule CSK Stabilty (AID 2282909). As to conditions: HepG2 microtubule cytoskeleton imaging, actives raise or lower the signal. An outline of the steps: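 HepG2 cells were treated 24 hr with compound at 0.39–200 uM in duplicate (0.5% DMSO final), then fixed and permeabilized. Alpha-tubulin immunofluorescence was imaged by high-content microscopy, with bidirectional fitting against DMSO and taxol as positive control.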
On to `C=CCc1ccc(O)c(OC)c1`, for which the compound was called inactive.
`O=c1c(O)c(-c2ccc(O)c(O)c2)oc2cc(O)cc(O)c12`: the compound was called inactive.
In the case of `CCCCC(CC)COC(=O)CC(C(=O)OCC(CC)CCCC)S(=O)(=O)O` (configuration not stated), the compound was called inactive.
Turning to `CCOC(=O)C(C)(C)Oc1ccc(Cl)cc1`, the result was inactive.
The same measure, in the same setting: then `Oc1ccc2c(c1)OC[C@@H](N1CCC(O)(c3ccc(F)cc3)CC1)[C@H]2O`, with “inactive”; and `NC(=O)Cn1c(=O)cc(CCN2CCN(c3nccc4sccc34)CC2)c2ccc(F)cc21`, with “inactive”.
Still for that read-out and setting: then `CNCc1cc(F)ccc1Oc1ccc(Cl)c(Cl)c1`, with “inactive”; and `Cc1cccc(Nc2cc(Cl)nc(SCC(=O)O)n2)c1C`, with “inactive”.
The same measure, in the same setting: then `CCOC(=O)CCC(=O)OCC`, with “inactive”; and `CCNc1cccc(C)c1`, with “inactive”.
On to `Nc1ccc2c(c1)C(=O)c1ccccc1C2=O`, for which the compound was called inactive.
Take `NS(=O)(=O)c1cc2c(cc1Cl)NCNS2(=O)=O`: the call was inactive.
The AC50 is the concentration at which the activity in the assay is half-maximal. For `CCCCCCCCCCCCCO`, the AC50 is 117 µM (active).
In the case of `CN1CCCC1=O`, the outcome was inactive.
Same read-out and setting: then `C1CCC(SSC2CCCCC2)CC1`, with “inactive”; and `COCCOC[C@H](CC1(C(=O)NC2CCC(C(=O)O)CC2)CCCC1)C(=O)Oc1ccc2c(c1)CCC2` (some centres not stated), with “inactive”.
Same read-out and setting: then `O=C(N[C@@H](Cc1ccccc1)[C@@H](O)C(=O)N1C[C@@H](O)[C@@H](O)C1)c1cc2cc(Cl)ccc2[nH]1`, with “inactive”; and `CCCCCCCCCCCCCCCC`, with “inactive”; and `O=C(O)Cc1ccccc1Nc1c(Cl)cccc1Cl`, with “inactive”.
Turning to `O=C(O)CCCCC(=O)O`, the compound was classed as inactive.
On the same count and under the same terms, then `CC(C)c1ccc(C(=O)N=C(N)N)cc1S(C)(=O)=O`, with “inactive”; and `Nc1ccc(S(=O)(=O)c2ccc(N)cc2)cc1`, with “inactive”.

The record behind these values is PubChem BioAssay (EPA / NIEHS).
